Laboratory results reported in ChEMBL document CHEMBL1961873, “Compounds: GSK PKIS; Assays: Nanosyn kinase panel” (2012).

Tests used:
[1] = molecular target: Serine/threonine-protein kinase 26 (Homo sapiens) (UniProt Q9P289); details: at 1 µM;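 note: mean inhibition of MST4 kinase activity, reported from the GSK PKIS inhibitor-set screening panel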
[2] = molecular target: Serine/threonine-protein kinase PAK 1 (Homo sapiens) (UniProt Q13153); details: at 0.1 µM
[3] = molecular target: Serine/threonine-protein kinase PAK 1 (Homo sapiens) (UniProt Q13153); details: at 1 µM
[4] = molecular target: Serine/threonine-protein kinase PAK 2 (Homo sapiens) (UniProt Q13177); details: at 0.1 µM
[5] = molecular target: Serine/threonine-protein kinase PAK 2 (Homo sapiens) (UniProt Q13177); details: at 1 µM
[6] = molecular target: Serine/threonine-protein kinase PAK 3 (Homo sapiens) (UniProt O75914); details: at 0.1 µM
[7] = molecular target: Serine/threonine-protein kinase PAK 3 (Homo sapiens) (UniProt O75914); details: at 1 µM
[8] = molecular target: Serine/threonine-protein kinase PAK 5 (Homo sapiens) (UniProt Q9P286); details: at 0.1 µM
[9] = molecular target: Serine/threonine-protein kinase PAK 5 (Homo sapiens) (UniProt Q9P286); details: at 1 µM
[10] = molecular target: Serine/threonine-protein kinase PAK 6 (Homo sapiens) (UniProt Q9NQU5); details: at 0.1 µM
[11] = molecular target: Serine/threonine-protein kinase PAK 6 (Homo sapiens) (UniProt Q9NQU5); details: at 1 µM
[12] = test system: Tyrosine-protein kinase ABL1 (Homo sapiens), P00519 [E255K]; details: at 0.1 µM
[13] = test system: Tyrosine-protein kinase ABL1 (Homo sapiens), P00519 [E255K]; details: at 1 µM
[14] = test system: Tyrosine-protein kinase ABL1 (Homo sapiens), P00519 [H396P]; details: at 0.1 µM
[15] = test system: Tyrosine-protein kinase ABL1 (Homo sapiens), P00519 [H396P]; details: at 1 µM
[16] = test system: Tyrosine-protein kinase ABL1 (Homo sapiens), P00519 [M351T]; details: at 0.1 µM
[17] = test system: Tyrosine-protein kinase ABL1 (Homo sapiens), P00519 [M351T]; details: at 1 µM
[18] = test system: Tyrosine-protein kinase ABL1 (Homo sapiens), P00519 [Q252H]; details: at 0.1 µM
[19] = test system: Tyrosine-protein kinase ABL1 (Homo sapiens), P00519 [Q252H]; details: at 1 µM
[20] = test system: Tyrosine-protein kinase ABL1 (Homo sapiens), P00519 [T315I]; details: at 0.1 µM

Serine/threonine-protein kinase PAK 1 (Homo sapiens), sequence (Q13153 whole entry): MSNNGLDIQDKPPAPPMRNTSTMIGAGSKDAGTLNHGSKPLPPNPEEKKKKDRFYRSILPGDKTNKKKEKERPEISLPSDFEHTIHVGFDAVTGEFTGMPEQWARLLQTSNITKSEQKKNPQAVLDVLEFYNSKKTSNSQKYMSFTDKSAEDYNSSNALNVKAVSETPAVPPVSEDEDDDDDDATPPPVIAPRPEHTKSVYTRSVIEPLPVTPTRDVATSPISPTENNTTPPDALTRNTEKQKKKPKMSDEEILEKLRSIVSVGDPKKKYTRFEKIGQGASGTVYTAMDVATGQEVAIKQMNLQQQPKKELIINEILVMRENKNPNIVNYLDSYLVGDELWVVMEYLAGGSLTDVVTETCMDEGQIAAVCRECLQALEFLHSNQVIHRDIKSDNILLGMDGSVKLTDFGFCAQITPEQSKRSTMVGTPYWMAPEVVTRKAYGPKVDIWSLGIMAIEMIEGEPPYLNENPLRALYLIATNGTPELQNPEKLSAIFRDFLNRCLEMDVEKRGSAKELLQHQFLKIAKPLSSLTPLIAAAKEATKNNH
Serine/threonine-protein kinase PAK 2 (Homo sapiens), sequence (Q13177 whole entry): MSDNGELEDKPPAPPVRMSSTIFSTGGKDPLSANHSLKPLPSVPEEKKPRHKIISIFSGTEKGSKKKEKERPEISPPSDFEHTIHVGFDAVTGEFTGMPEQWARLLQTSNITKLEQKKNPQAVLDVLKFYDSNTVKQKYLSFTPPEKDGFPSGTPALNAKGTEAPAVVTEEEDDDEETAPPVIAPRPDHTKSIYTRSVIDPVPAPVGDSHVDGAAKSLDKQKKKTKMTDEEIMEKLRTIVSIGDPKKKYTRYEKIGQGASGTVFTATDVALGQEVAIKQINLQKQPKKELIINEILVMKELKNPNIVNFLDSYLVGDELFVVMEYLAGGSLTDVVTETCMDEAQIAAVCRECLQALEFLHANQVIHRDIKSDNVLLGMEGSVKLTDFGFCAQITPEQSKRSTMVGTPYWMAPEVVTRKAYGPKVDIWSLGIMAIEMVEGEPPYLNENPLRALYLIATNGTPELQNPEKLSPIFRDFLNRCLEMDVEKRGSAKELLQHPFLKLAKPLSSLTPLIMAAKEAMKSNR
Serine/threonine-protein kinase PAK 6 (Homo sapiens), sequence (Q9NQU5 whole entry, looked up): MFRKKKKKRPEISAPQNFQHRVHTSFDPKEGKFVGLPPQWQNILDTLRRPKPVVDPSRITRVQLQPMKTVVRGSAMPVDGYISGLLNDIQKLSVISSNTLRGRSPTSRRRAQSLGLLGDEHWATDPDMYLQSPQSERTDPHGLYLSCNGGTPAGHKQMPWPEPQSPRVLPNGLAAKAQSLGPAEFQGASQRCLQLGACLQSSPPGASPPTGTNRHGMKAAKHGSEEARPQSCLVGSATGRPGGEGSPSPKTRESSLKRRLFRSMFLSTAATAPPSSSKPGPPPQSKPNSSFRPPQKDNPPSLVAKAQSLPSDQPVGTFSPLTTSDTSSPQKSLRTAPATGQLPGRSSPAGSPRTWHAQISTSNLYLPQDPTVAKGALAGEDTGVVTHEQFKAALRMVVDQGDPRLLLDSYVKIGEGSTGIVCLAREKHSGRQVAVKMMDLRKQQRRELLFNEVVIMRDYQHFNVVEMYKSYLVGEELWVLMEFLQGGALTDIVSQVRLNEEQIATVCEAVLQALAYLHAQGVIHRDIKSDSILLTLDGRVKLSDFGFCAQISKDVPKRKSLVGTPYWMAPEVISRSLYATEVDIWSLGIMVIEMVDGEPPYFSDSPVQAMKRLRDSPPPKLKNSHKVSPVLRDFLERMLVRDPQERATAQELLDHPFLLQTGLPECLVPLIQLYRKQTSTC
Serine/threonine-protein kinase PAK 3 (Homo sapiens), sequence (O75914 whole entry, looked up): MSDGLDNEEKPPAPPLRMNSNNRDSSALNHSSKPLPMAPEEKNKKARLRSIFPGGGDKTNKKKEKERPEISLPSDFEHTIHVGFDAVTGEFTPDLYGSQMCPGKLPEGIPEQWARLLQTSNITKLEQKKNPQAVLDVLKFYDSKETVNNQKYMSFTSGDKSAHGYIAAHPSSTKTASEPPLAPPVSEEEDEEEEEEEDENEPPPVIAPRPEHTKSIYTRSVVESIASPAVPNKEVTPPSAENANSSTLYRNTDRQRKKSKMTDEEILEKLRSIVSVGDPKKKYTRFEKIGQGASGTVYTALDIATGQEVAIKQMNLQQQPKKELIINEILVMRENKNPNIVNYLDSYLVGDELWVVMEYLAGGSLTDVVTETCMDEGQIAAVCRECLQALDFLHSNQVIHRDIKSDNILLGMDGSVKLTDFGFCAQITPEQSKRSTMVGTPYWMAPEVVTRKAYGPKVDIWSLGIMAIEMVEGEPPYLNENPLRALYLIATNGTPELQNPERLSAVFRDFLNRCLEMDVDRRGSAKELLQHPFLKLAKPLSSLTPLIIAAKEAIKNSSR
Serine/threonine-protein kinase 26 (Homo sapiens), sequence (Q9P289 2-416 limits assumed): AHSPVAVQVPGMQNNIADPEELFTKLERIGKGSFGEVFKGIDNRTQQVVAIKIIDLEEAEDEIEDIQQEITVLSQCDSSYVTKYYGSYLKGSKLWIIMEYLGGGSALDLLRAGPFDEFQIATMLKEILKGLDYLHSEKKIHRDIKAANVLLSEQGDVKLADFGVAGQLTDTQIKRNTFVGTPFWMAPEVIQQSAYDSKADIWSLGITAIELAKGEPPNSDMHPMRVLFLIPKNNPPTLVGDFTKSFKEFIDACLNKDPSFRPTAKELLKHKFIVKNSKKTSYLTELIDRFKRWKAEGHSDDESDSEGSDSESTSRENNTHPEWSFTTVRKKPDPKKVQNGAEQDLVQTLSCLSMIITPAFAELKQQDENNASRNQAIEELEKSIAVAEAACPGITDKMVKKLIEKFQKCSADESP
Serine/threonine-protein kinase PAK 5 (Homo sapiens), sequence (Q9P286 whole entry, looked up): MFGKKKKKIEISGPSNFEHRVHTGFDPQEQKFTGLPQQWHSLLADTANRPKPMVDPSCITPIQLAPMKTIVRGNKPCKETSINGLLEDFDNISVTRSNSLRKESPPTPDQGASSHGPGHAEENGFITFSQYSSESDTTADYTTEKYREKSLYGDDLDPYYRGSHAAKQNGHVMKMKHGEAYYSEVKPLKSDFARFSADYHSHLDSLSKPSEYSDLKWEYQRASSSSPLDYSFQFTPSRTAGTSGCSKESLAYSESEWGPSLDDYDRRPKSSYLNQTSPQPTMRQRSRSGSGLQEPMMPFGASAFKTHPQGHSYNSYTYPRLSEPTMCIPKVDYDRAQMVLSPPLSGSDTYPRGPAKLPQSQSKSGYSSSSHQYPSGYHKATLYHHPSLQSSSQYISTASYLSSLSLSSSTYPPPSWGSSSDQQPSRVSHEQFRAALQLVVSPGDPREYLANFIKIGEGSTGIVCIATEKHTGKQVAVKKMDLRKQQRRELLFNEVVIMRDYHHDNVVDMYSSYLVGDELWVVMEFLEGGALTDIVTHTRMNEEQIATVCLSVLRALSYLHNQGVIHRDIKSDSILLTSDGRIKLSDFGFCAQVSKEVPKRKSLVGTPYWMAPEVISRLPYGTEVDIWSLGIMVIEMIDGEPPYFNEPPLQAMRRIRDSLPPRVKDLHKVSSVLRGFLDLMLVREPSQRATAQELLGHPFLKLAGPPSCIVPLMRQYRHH

Structure (SMILES) | inhibition [1] [%] | inhibition [2] [%] | inhibition [3] [%] | inhibition [4] [%] | inhibition [5] [%] | inhibition [6] [%] | inhibition [7] [%] | inhibition [8] [%] | inhibition [9] [%] | inhibition [10] [%] | inhibition [11] [%] | inhibition [12] [%] | inhibition [13] [%] | inhibition [14] [%] | inhibition [15] [%] | inhibition [16] [%] | inhibition [17] [%] | inhibition [18] [%] | inhibition [19] [%] | inhibition [20] [%]
O=C1NC(=O)C(c2ccccc2Cl)=C1Nc1cccc(O)c1 | 2.65 | 3.51 | 3.76 | 1.94 | 1.62 | 2.51 | 3.3 | 11.9 | -1.3 | -0.02 | 11.2 | 1.22 | 1.02 | 3.02 | 1.17 | -0.23 | 2.78 | 2.48 | 1.91 | 3.52
[O-][S+]1CCN(Cc2ccc(-c3ccc4ncnc(Nc5ccc(OCc6ccccc6)c(F)c5)c4c3)o2)CC1 | 5.46 | 1.29 | 5.06 | 0.28 | -0.13 | 1.32 | 1.96 | -1.94 | -2.2 | 2.21 | -0.59 | 1.66 | 2.97 | 2.03 | 0.51 | 2.17 | 0.04 | 1.58 | 0.89 | 1.21
Cc1nnc(-c2ccc(C)c(-c3ccc(C(=O)Nc4cccc(C#N)c4)cc3)c2)o1 | -0.56 | 5.8 | 1.41 | 0.71 | 0.48 | 2.48 | 2.15 | 0.22 | -1.12 | -9.89 | -7.37 | 2 | 4.21 | -0.02 | 3.51 | -0.06 | 2.91 | 3.04 | 4.21 | 1.53
Cc1ccc(NC(=O)c2ccnc(N3CCCC3)c2)cc1-c1ccc(C(=O)NCC2CC2)cc1 | 6.65 | 5.46 | 8.39 | 1.66 | 0.96 | 4.52 | 5.08 | -9.56 | -5.63 | -2.61 | -7.72 | 1.9 | 5.48 | 3 | 2.43 | 0.54 | 9.12 | 2.92 | 12.4 | 0.94
Cc1cccc(-c2n[nH]cc2-c2ccc3ncccc3n2)n1 | 2.02 | -2.12 | 3.22 | -2.02 | -0.91 | 0.55 | 1.22 | -7.66 | -3.76 | -5.68 | -8.92 | 4.1 | 29.4 | 5.48 | 35.5 | 2.99 | 35.3 | 3.21 | 29.6 | -0.61
COc1ccc2cc(-c3c(-c4ccncc4)nc(-c4ccc([S+](C)[O-])cc4)n3C)ccc2c1 (stereo not given) | -1.05 | 4.83 | 2.57 | 1.33 | 1.31 | 3.03 | 3.28 | -4.32 | -3.64 | -2.25 | -0.4 | 2.75 | 1.85 | 0.68 | 3.52 | 0.25 | 2.54 | 1.22 | 5.05 | 1.07
CCc1cccc(NC(=O)Nc2ccc(Oc3ccc4nc(NC(=O)OC)[nH]c4c3)cc2)c1 | 2.74 | 1.22 | 2.79 | 0.53 | 0.26 | 0.88 | 2.93 | 8.59 | -2.14 | 15.4 | 1.29 | 6.09 | 14.3 | 34 | 51.8 | 48.6 | 57.9 | 48.4 | 60.8 | 40.6
COc1cc2c(cc1Nc1nc(N3CCc4ccccc43)c3cc[nH]c3n1)N(C(=O)CN(C)C)CC2 | 4.16 | 3.44 | 4.36 | 0.89 | 1.19 | 1.31 | 2.24 | 0.19 | -1.41 | -3.46 | -0.54 | 0.52 | 1.73 | 0.54 | -0.96 | 0.88 | -0.63 | 1.56 | 2.24 | 1.05
CCn1c(-c2nonc2N)nc2c(C#CC(C)(C)O)nc(OC[C@@H](N)c3ccccc3)cc21 | 14.1 | -5.15 | 1.43 | 3.89 | 36.3 | -1.93 | 0.72 | 87 | 87.7 | 90.8 | 91.4 | -1.82 | 1.65 | 0.8 | -0.27 | 1.41 | 0.68 | 0.61 | -0.28 | 0.08
COc1cc2ncn(-c3cc(O[C@@H](C)c4ccccc4Cl)c(C(N)=O)s3)c2cc1OC | -7.1 | 7.98 | 9.51 | 1.89 | 2.93 | 5.16 | 5.27 | 2.62 | 4.73 | -0.86 | -1.4 | 7.11 | 21.4 | 9.2 | 33.8 | 3.76 | 29.7 | 6.57 | 28.5 | 3.45
O=C1NC(=O)C(N2CCc3ccccc32)=C1c1ccc(Cl)cc1 | -1.05 | 8.65 | 7.01 | 2.34 | 1.81 | 5.1 | 5.8 | 0.62 | -2.87 | 2.3 | -5.45 | 4.83 | 4.21 | 6.7 | 2.97 | 3.31 | 3.23 | 6.26 | 3.84 | 2.02
COc1cc2ncn(-c3cc(OCc4ccccc4Cl)c(C(N)=O)s3)c2cc1OC | -3.28 | 3.48 | 1.43 | -1.4 | -1.31 | -3.29 | 1.37 | -3.38 | 0.31 | -7.38 | -7.5 | 1.52 | 21.7 | 6.52 | 31.1 | 4.21 | 32.3 | 5.23 | 28.2 | 3.9
CS(=O)(=O)CCNCc1nc(-c2ccc3ncnc(Nc4ccc(F)c(Cl)c4)c3c2)cs1 | 0.43 | 2.77 | 4.21 | 1.56 | 1.25 | 2 | 3.08 | 2.01 | 8.16 | 5.79 | 0.67 | 2.57 | 10.6 | 5.57 | 16.2 | 0.97 | 12.9 | 3.6 | 16 | 1.06
